The source of these data is PubChem BioAssay (NCI).

Where “and” joins values, the source holds several entries; their conditions need not be identical. Equal values may be shown once. The panel holds about 83,000 compounds, 20% with a hit somewhere; the sample as a whole holds those more often.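 Interpretation: 100, growth as untreated; towards 0, rising growth inhibition; 0, no net growth; 0 to -100, cell death. Compounds scoring below 10 were considered active.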 Calls of active or inactive are those of the source.

The subject of the experiment is HL-60(TB) leukemia. The experiment is described as follows: NCI-60 one-dose screen, 48 h (100 = growth as untreated, 0 = no growth, -100 = all killed). The conditions noted are these: 10 µM unless noted.
Regarding `COc1ccccc1C(C[N+](=O)[O-])c1c(-c2ccccc2)[nH]c2cc(C)ccc12` (centres undefined), the growth is 58.9% (inactive).
Under `C=Cc1cc[n+](CCCCCCCCCCCC)cc1` stands 80% (inactive); under `COc1ccc(C2CC(c3cccc(Nc4ccncc4)c3)=NN2c2ccc(Cl)cc2)cc1` (centres undefined), -46.5% (active); under `CCOc1ccc(C(=O)Cc2ccccc2)cc1`, 97.4% (inactive).
Under `O=S(=O)(NCCCNc1nccc(-c2c(-c3ccc(F)c(O)c3)nc3sccn23)n1)c1ccccc1` stands 69.8% (inactive); under `COc1ccc(C2CC(c3cccs3)=NN2c2ccc(S(=O)(=O)NC(=O)Nc3ccc(C)cc3)cc2)cc1` (centres undefined), 126% (inactive).
With `Cc1nn(-c2ccccc2)c2nc(C)n(-c3ccc(Br)cc3)c(=O)c12` the figure was -5.26% (active); with `S=c1ssnc1-c1ccccn1`, -43.5% (active); with `CCC(C(=O)[C@@H](C)[C@@H](O)[C@H](C)[C@@H]1O[C@@H]([C@@H](CC)C(=O)ONC(=O)c2ccccc2)CC[C@@H]1C)[C@H]1O[C@]2(C=CC(=O)[C@]3(CC[C@@](C)([C@H]4CC[C@](O)(CC)[C@H](C)O4)O3)O2)[C@H](C)C[C@@H]1C` (some centres undefined), -63.9% (active).
As for `CN(C)c1ccc(/C=N/n2c(-c3cc(F)c(Cl)cc3Cl)nn(CN3CCOCC3)c2=S)cc1`, the growth was 101% (inactive).
With `C#CCn1cnc2c(Nc3cccc(NC(=O)C=C)c3)ncnc21` the figure was 99.6% (inactive); with `CCC(=C(c1ccc(OCCN2CCCC2)cc1)c1ccc(OCCN2CCCC2)cc1)c1ccc(Cl)cc1`, -52.5% (active).
Under `O=[N+]([O-])c1cccc(/C=C/c2ccc3ccccc3n2)c1` stands 90.8% (inactive).
As to `Cc1ccc(S(=O)(=O)N2C/C(=C\c3cc(F)cc(F)c3)C(=O)/C(=C/c3cc(F)cc(F)c3)C2)cc1`, the growth is 10.9% (inactive).
Under `CS(=O)(=O)OCC1NC(=O)C(COS(C)(=O)=O)NC1=O` (centres undefined) stands 98% (inactive) and 106% (inactive); under `O=P(O)(O)OCC(O)CO` (centres undefined), 97.7% (inactive).
Under `CC1=C(Nc2ccc(N3CCN(C)CC3)cc2)C(=O)c2cncnc2C1=O` stands -26.6% (active).
With `COc1ccc(-c2conc2-n2nc(-c3ccccc3)nc2-c2ccccc2)cc1` the figure was 99.3% (inactive).
For the molecule `O=[N+]([O-])c1ccc(Sc2ccncn2)c([N+](=O)[O-])c1`, the growth is 16.8% (inactive).
With `NC(=O)NO` the figure was 82.9% (inactive) and 72.8% (inactive); with `Nc1[nH][nH]c(=O)c1N=Nc1ccccc1`, 98.6% (inactive) and 102% (inactive); with `O=C1NC(=O)C2(CCc3ccccc32)N1` (centres undefined), 93.7% (inactive) and 106% (inactive).
With `O=S(=O)(NCCNc1cc(-c2cn(-c3ccccc3)nc2-c2cccc(O)c2)ccn1)c1ccc(Br)cc1` the figure was 11.1% (inactive).
Under `O=C(Nc1ccccc1)Oc1c(Cl)c(Cl)c(Cl)c(Cl)c1Cl` stands 86.8% (inactive) and 92.2% (inactive).
On to `COc1ccc2c(c1)C(C)Cc1c(ncnc1-n1c(C)nc3ccccc31)N2C` (centres undefined), for which the growth was 1.95% (active).
With `COc1cc(OCc2cccc(Br)c2C)cc(OC)c1C=O` the figure was 92.6% (inactive); with `N#Cc1c(-c2ccc(O)cc2)c2c(N)nn(-c3ccccc3)c2[nH]c1=O`, 102% (inactive); with `O=C(NCc1cccc(C(F)(F)F)c1)[C@H](CCC(=O)N1CCN(C2CCCCC2)CC1)N1C(=O)[C@@H](N2C(=O)OC[C@@H]2c2ccccc2)[C@H]1/C(Cl)=C/c1ccccc1`, 5.62% (active).
With `O[C@H]1CO[C@H]2[C@@H]1OC[C@@H]2Oc1ccc(Nc2nc(Nc3ccc(F)c(Cl)c3)ncc2F)cc1Cl`, the growth is 104% (inactive).
As for `COc1cc(NCCCCC(C)N)c2nccc(C)c2c1` (centres undefined), the growth is 96.7% (inactive).
With `CCOC(CN1CCN(CC(C)C(=O)c2ccccc2)CC1)c1ccccc1` (centres undefined) the figure was 110% (inactive).
As for `COC(=O)CCOc1ccccc1`, the growth is 102% (inactive).
Take `Cc1ccc2nc(C[n+]3ccc4ccccc4c3)ccc2c1`: the growth is 26.1% (inactive).
With `CCOC(=O)C1=C(N)Oc2cc(OC)ccc2C1c1ccc(F)c(F)c1` (centres undefined) the figure was -9% (active).
As to `O=C(/C=C/c1ccco1)c1ccc(Nc2nc(Nc3ccc(F)cc3)nc(Nc3ccc(Cl)cc3)n2)cc1`, the growth is -93.7% (active).
Under `CC(=O)C(CO)C(=O)Nc1ccccc1` (centres undefined) stands 100% (inactive); under `CC1CCCC(=O)O1` (centres undefined), 102% (inactive) and 119% (inactive); under `CCCNc1nc(SC)nc(-c2cccc(N)c2)c1C#N`, 98.9% (inactive).
Take `O=S1(=O)CC(Br)C(Br)C1` (centres undefined): the growth is 34.4% (inactive) and 81.8% (inactive).
